The values that follow come from PubChem BioAssay (EPA / NIEHS).

Calls of active or inactive are those of the source. How the source made its calls: active means hit-call score of the fitted dose curve at least 0.9, where 1 is the maximum; inactive means score below 0.9.

Read-out in test [1]: Plasminogen activator inhibitor-1 (PAI1), SERPINE1 (gene 5054)
Put plainly: BSK_MyoF_PAI1: BioMAP Diversity Plus: MyoF Assay for Plasminogen activator inhibitor-1 (PAI1) Biomarker Activity (AID 2284256).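 On outcome: PAI-1 protein level measured by ELISA in fibroblast cultures.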 The following applies: primary human lung fibroblasts. In outline:
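ELISA read-out of PAI-1 from primary human lung fibroblast cultures 24 h after dosing; gain-of-signal fit versus DMSO control.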

Read-out in test [2]: Interleukin-8 (IL8), CXCL8 (gene 3576)
Put plainly: BSK_MyoF_IL8: BioMAP Diversity Plus: MyoF Assay for Interleukin-8 (IL8) Biomarker Activity (AID 2284261). The following applies: primary human lung fibroblasts. In outline:
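ELISA read-out of IL-8 from primary human lung fibroblasts, 24 h post-dose; positive-direction curve fitting relative to DMSO vehicle baseline.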

Read-out in another test: Decorin, DCN (gene 1634)
Put plainly: BSK_MyoF_Decorin: BioMAP Diversity Plus: MyoF Assay for Decorin Biomarker Activity (AID 2284265). The following applies: primary human lung fibroblasts. In outline:
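Human lung fibroblasts in the MyoF system were exposed to compound for 24 h, after which decorin was quantified by ELISA. Activity was fitted in the positive direction relative to DMSO negative control.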

Test [3] is described as follows: BSK_MyoF_SRB: Viability Assessment in the BioMAP Diversity Plus: MyoF Assay (AID 2284267).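 Further: total protein by SRB absorbance in parallel cultures as cytotoxicity measure.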 To be noted: primary human lung fibroblasts. The method, boiled down: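 Cytotoxicity read-out: after 10% TCA fixation, parallel human lung fibroblast cultures were stained with 0.1% SRB at 24 h post-dosing and read at 560 nm; DMSO served as baseline.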
Read-out in test [4]: Monokine induced gamma interferon (MIG), CXCL9 (gene 4283)
Put plainly: BSK_KF3CT_MIG: BioMAP Diversity Plus: KF3CT Assay for Monokine induced gamma interferon (MIG) Biomarker Activity (AID 2284248). To be noted: primary human keratinocytes with fibroblasts. The method, boiled down:
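Human keratinocyte plus foreskin fibroblast primary co-culture dosed with test chemical for 24 h; MIG level measured by ELISA and fitted in the positive direction against DMSO as baseline.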

Read-out in test [5]: Vascular cell adhesion molecule 1 (VCAM1), VCAM1 (gene 7412)
Put plainly: BSK_BF4T_VCAM1: BioMAP Diversity Plus: BF4T Assay for Vascular cell adhesion molecule 1 (VCAM1) Biomarker Activity (AID 2284249). The following applies: primary human bronchial epithelial cells with fibroblasts. In outline: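 Cell-surface VCAM-1 quantified by ELISA after 24 h chemical exposure of human bronchial epithelial/dermal fibroblast co-cultures, with SRB staining in parallel wells for cytotoxicity; DMSO baseline, positive-direction fitting.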

Read-out in test [6]: Collagen I, COL1A1 (gene 1277)
Put plainly: BSK_hDFCGF_CollagenI: BioMAP Diversity Plus: hDFCGF Assay for Collagen I Biomarker Activity (AID 2284250). The following applies: primary human foreskin fibroblasts. In outline:
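Collagen I quantified by ELISA 24 h after chemical dosing of human dermal fibroblast primary cells, with parallel SRB staining (0.1%, TCA-fixed, 560 nm) for overt cytotoxicity.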

Read-out in test [7]: Interferon-inducible T-cell alpha chemoattractant (ITAC), CXCL11 (gene 6373)
Put plainly: BSK_hDFCGF_ITAC: BioMAP Diversity Plus: hDFCGF Assay for Interferon-inducible T-cell alpha chemoattractant (ITAC) Biomarker Activity (AID 2284251). The following applies: primary human foreskin fibroblasts. In outline: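 Measured by ELISA, the chemokine level serves as the endpoint in human skin fibroblast primary cultures 24 h after compound addition. Increases relative to DMSO-treated wells define activity.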

Read-out in test [8]: Plasminogen activator inhibitor-1 (PAI1), SERPINE1 (gene 5054)
Put plainly: BSK_KF3CT_PAI1: BioMAP Diversity Plus: KF3CT Assay for Plasminogen activator inhibitor-1 (PAI1) Biomarker Activity (AID 2284252). To be noted: primary human keratinocytes with fibroblasts. The method, boiled down: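 PAI-1 levels quantified by ELISA after 24 h compound exposure of primary human skin keratinocytes co-cultured with fibroblasts. Activity is the gain relative to DMSO; cytotoxicity tracked in parallel cultures via SRB staining.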

Read-out in test [9]: Monocyte Chemoattractant Protein-1 (MCP1), CCL2 (gene 6347)
Put plainly: BSK_IMphg_MCP1: BioMAP Diversity Plus: IMphg Assay for Monocyte Chemoattractant Protein-1 (MCP1) Biomarker Activity (AID 2284253). The following applies: primary human endothelial cells with macrophages. The method, boiled down:
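ELISA readout of MCP-1 at 24 hours in IMphg co-cultures of venular endothelial cells and macrophages, normalised to DMSO; parallel cultures stained with sulforhodamine B for overt cytotoxicity.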

Read-out in test [10]: Interleukin-8 (IL8), CXCL8 (gene 3576)
Put plainly: BSK_KF3CT_IL8: BioMAP Diversity Plus: KF3CT Assay for Interleukin-8 (IL8) Biomarker Activity (AID 2284254). The following applies: primary human keratinocytes with fibroblasts. In outline: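 Human primary keratinocyte plus foreskin fibroblast co-culture dosed with test chemicals; IL-8 measured by ELISA 24 h after dosing. Activity fitted in the positive direction relative to DMSO negative control.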

Read-out in test [11]: Macrophage Inflammatory Protein-1 Alpha (MIP1a), CCL3 (gene 6348)
Put plainly: BSK_IMphg_MIP1a: BioMAP Diversity Plus: IMphg Assay for Macrophage Inflammatory Protein-1 Alpha (MIP1a) Biomarker Activity (AID 2284255). To be noted: primary human endothelial cells with macrophages. The method, boiled down:
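MIP-1a protein levels were quantified by ELISA after 24 h treatment of human endothelial cell–macrophage co-cultures, compared with DMSO. Parallel cultures were fixed with TCA and stained with 0.1% SRB to gauge overt cytotoxicity.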

Read-out in a further test: CD69, CD69 (gene 969)
Put plainly: BSK_IMphg_CD69: BioMAP Diversity Plus: IMphg Assay for CD69 Biomarker Activity (AID 2284257). To be noted: primary human endothelial cells with macrophages. In outline: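 Readout is ELISA for CD69 in primary human venular endothelial cell/macrophage co-culture, taken at 24 h post-dosing. SRB staining of parallel cultures gauged overt cytotoxicity; signal increase versus DMSO defined activity.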

Read-out in test [12]: Eotaxin 3, CCL26 (gene 10344)
Put plainly: BSK_BF4T_Eotaxin3: BioMAP Diversity Plus: BF4T Assay for Eotaxin 3 Biomarker Activity (AID 2284258). To be noted: primary human bronchial epithelial cells with fibroblasts. In outline: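 ELISA measurement of Eotaxin-3 after 24 h chemical exposure in a bronchial epithelial/dermal fibroblast co-culture, with DMSO as baseline. Parallel SRB staining (0.1% SRB after 10% TCA fixation, 560 nm) flagged overt cytotoxicity.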

Read-out in test [13]: Monocyte Chemoattractant Protein-1 (MCP1), CCL2 (gene 6347)
Put plainly: BSK_BF4T_MCP1: BioMAP Diversity Plus: BF4T Assay for Monocyte Chemoattractant Protein-1 (MCP1) Biomarker Activity (AID 2284259). The following applies: primary human bronchial epithelial cells with fibroblasts. The method, boiled down: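 MCP-1 ELISA readout taken 24 h after dosing in the BF4T system (bronchial epithelial cells plus dermal fibroblasts). Parallel SRB total-protein staining flagged cytotoxicity; DMSO served as baseline, positive fitting direction.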

Read-out in test [14]: Intercellular Adhesion Molecule 1 (ICAM1), ICAM1 (gene 3383)
Put plainly: BSK_BF4T_ICAM1: BioMAP Diversity Plus: BF4T Assay for Intercellular Adhesion Molecule 1 (ICAM1) Biomarker Activity (AID 2284260). The following applies: primary human bronchial epithelial cells with fibroblasts. The method, boiled down: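 ICAM-1 levels measured by ELISA after 24 h chemical treatment of bronchial epithelial cell/dermal fibroblast co-cultures, read against DMSO baseline. Overt cytotoxicity checked in parallel cultures by sulforhodamine B staining.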

Read-out in a further test: CD90, THY1 (gene 7070)
Put plainly: BSK_BF4T_CD90: BioMAP Diversity Plus: BF4T Assay for CD90 Biomarker Activity (AID 2284262). The following applies: primary human bronchial epithelial cells with fibroblasts. The method, boiled down:
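CD90 levels by ELISA after 24 h treatment of human bronchial epithelial cell/dermal fibroblast cultures, analysed versus DMSO. Overt cytotoxicity checked in parallel cultures by sulforhodamine B staining.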

Read-out in test [15]: Interleukin-8 (IL8), CXCL8 (gene 3576)
Put plainly: BSK_BF4T_IL8: BioMAP Diversity Plus: BF4T Assay for Interleukin-8 (IL8) Biomarker Activity (AID 2284263). The following applies: primary human bronchial epithelial cells with fibroblasts. The method, boiled down: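 Human bronchial epithelial cells with dermal fibroblasts co-culture; IL-8 measured by ELISA 24 hours after dosing, fitted vs DMSO. Cytotoxicity tracked in parallel cultures by SRB total-protein staining.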

Read-out in test [16]: Interleukin-1 alpha (IL1a), IL1A (gene 3552)
Put plainly: BSK_BF4T_IL1a: BioMAP Diversity Plus: BF4T Assay for Interleukin-1 alpha (IL1a) Biomarker Activity (AID 2284264). The following applies: primary human bronchial epithelial cells with fibroblasts. In outline:
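ELISA read-out of IL-1α from bronchial epithelial cell/dermal fibroblast co-cultures 24 h after compound addition. Increases scored against DMSO negative control. Cytotoxicity monitored by sulforhodamine B staining of parallel cultures.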

Read-out in a further test: KRT18 (gene 3875)
Put plainly: BSK_BF4T_Keratin818: BioMAP Diversity Plus: BF4T Assay for Keratin 818 Biomarker Activity (AID 2284266). To be noted: primary human bronchial epithelial cells with fibroblasts. In outline:
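Keratin 8/18 levels quantified by ELISA after 24 h chemical treatment of bronchial epithelial cell/dermal fibroblast co-cultures, fitted in positive direction relative to DMSO. Parallel SRB staining tracks overt cytotoxicity.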

As for `C=CC(=O)NC(C)(C)C`, the outcome is “inactive” in test [1]; “inactive” in [2]; “inactive” with Decorin, DCN (gene 1634); “inactive” in test [3].
For `Nc1cccc(N)n1`, the outcome in test [1] was “inactive”; in test [2] it was “inactive”; in the test with Decorin, DCN (gene 1634), “inactive”; in test [3] it was “inactive”.
On to `COc1ccc(C(=O)c2ccccc2)c(O)c1`, for which the outcome is “inactive” in [1]; “inactive” in test [2]; “inactive” with Decorin, DCN (gene 1634); “inactive” in test [3].
For `CCCCCCCCCCCC(C)=O`, the outcome is “inactive” in test [1]; “inactive” in test [2]; “inactive” with Decorin, DCN (gene 1634); “inactive” in test [3].
For `O=C(O)C(F)(F)C(F)(F)C(F)(F)C(F)(F)C(=O)O`, the outcome in [4], in test [5], in test [6], in test [7], in [8] and in [9] was inactive. Besides, the outcome is “inactive” in [10]; “inactive” in test [11]; “inactive” in test [1]; “inactive” with CD69, CD69 (gene 969); “inactive” in test [12]; “inactive” in test [13]. In addition, the outcome in [14] is “inactive”; in test [2], “inactive”; with CD90, THY1 (gene 7070), “inactive”; in test [15] it was “inactive”; in test [16], “inactive”; in the test with Decorin, DCN (gene 1634), “inactive”. Moreover, the outcome (in the test with KRT18 (gene 3875); in test [3]) was inactive.
Turning to `CC1(C)CC(O)CC(C)(C)N1[O]`, the outcome in test [1] is “inactive”; in test [2], “inactive”; with Decorin, DCN (gene 1634) it was “inactive”; in test [3], “inactive”.
Regarding `CC(CCC(=O)O)(c1ccc(O)cc1)c1ccc(O)cc1`, the result in test [4], in [6], in test [7], in [8] and in [10] was inactive.
By AC50 is commonly meant the concentration at which the activity in the assay is half-maximal. For the compound `CC/C=C\CCOC(=O)c1ccccc1O`, the AC50 in test [1] was 31.3 µM (active); with Decorin, DCN (gene 1634), 20 µM (active); in test [3] it was 37 µM (active). In [2], the outcome was inactive.
`CCNc1nc(NC(C)(C)C)nc(OC)n1`: the outcome was “inactive” in test [1]; “inactive” in test [2]; “inactive” with Decorin, DCN (gene 1634); “inactive” in test [3].
Regarding `C=CC(=O)NCOCCCC`, the outcome in test [1] was “inactive”; in test [2] it was “inactive”; with Decorin, DCN (gene 1634), “inactive”; in test [3], “inactive”.
With `Nc1nc(N)nc(-c2ccccc2)n1`, the result in [4], in test [6], in [7], in test [8] and in [10] was inactive.
As for `CCOC(=O)C1=NN(c2ccc(Cl)cc2Cl)C(C)(C(=O)OCC)C1` (stereo unspecified), the outcome in [1] was “inactive”; in test [2], “inactive”; with Decorin, DCN (gene 1634), “inactive”; in test [3], “inactive”.
For `CC(Cl)COP(=O)(OCC(C)Cl)OCC(C)Cl` (stereo unspecified), the outcome was “inactive” in [1]; “inactive” in test [2]; “inactive” with Decorin, DCN (gene 1634); “inactive” in [3].
On to `c1ccc2c(c1)[nH]c1ccccc12`, for which the outcome is “inactive” in test [1]; “inactive” in test [2]; “inactive” in the test with Decorin, DCN (gene 1634); “inactive” in [3].
On to `CC(C)[N+](C)(CCOC(=O)C1c2ccccc2Oc2ccccc21)C(C)C`, for which, in test [1], the AC50 was 0.0398 µM (active). The outcome in test [2] was “inactive”; in the test with Decorin, DCN (gene 1634), “inactive”; in test [3], “inactive”.
With `CCCCCCCCCCCC(=O)N(C)CC(=O)O`, the outcome in [4], in test [6], in test [7], in [8] and in test [10] was inactive.
For `CCc1cccc(C)c1N(C(=O)CS(=O)(=O)O)C(C)COC` (stereo unspecified), the outcome in [1] is “inactive”; in [2] it was “inactive”; with Decorin, DCN (gene 1634), “inactive”; in test [3], “inactive”.
Take `CC(c1cc(C(C)(C)C)cc(C(C)(C)C)c1O)c1cc(C(C)(C)C)cc(C(C)(C)C)c1O`: the outcome is “inactive” in [1]; “inactive” in test [2]; “inactive” with Decorin, DCN (gene 1634); “inactive” in test [3].
For the compound `CC(C)C(=O)OCCc1ccccc1`, the result in test [4], in test [6], in test [7], in test [8] and in test [10] was inactive.
